Among the data in PubChem BioAssay (EPA / NIEHS) are outcome and AC50 values, retold here.

Results filed as inconclusive are left out. Active and inactive are the calls of the source. The calls were made as follows: active = hit-call score of the fitted dose curve at least 0.9, where 1 is the maximum; inconclusive = response in the unintended direction; inactive = score below 0.9.

The test in a line: ACEA_ER_AUC_viability: ACEA Biosciences xCELLigence Real-Time Cell Analysis on Estrogen Receptor Agonism for Viability (AID 2283782).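 Also: continuous compound exposure with impedance area under curve over 80 h; hit means loss of impedance signal meaning reduced cell growth or viability.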 An outline of the steps:
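T47D cells preconditioned in phenol red-free RPMI with charcoal-stripped FBS, then dosed with 8-point 1:4 series from 100 uM (up to 0.5% DMSO). Impedance monitored up to ~80 h; area-under-curve loss versus DMSO taken as viability.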
With `O=C1c2ccccc2C(=O)c2c(O)ccc(O)c21`, the result was inactive.
`CC1=CC[C@@]23C[C@@H]1C(C)(C)[C@@H]2CC[C@H]3C`: the AC50 – broadly, the midpoint of the concentration-response curve, whichever way the signal moves – is 78.5 µM (active).
Consider `O=C(Nc1ccc2c(O)c(N=Nc3ccc(N=Nc4ccc(S(=O)(=O)O)cc4)cc3)c(S(=O)(=O)O)cc2c1)c1ccccc1`, for which the molecule was called inactive.
For `CCCCC(CC)COC(=O)c1ccc(O)cc1` (configuration not stated), the AC50 is 22.4 µM (active).
Turning to `COC(=O)c1cccnc1`, the result was inactive.
Still for that read-out and setting: under `O=C(c1ccccc1)C(O)c1ccccc1` (configuration not stated) stands “inactive”; under `CN(C)C(=O)Nc1ccc(Oc2ccc(Cl)cc2)cc1`, “inactive”; under `ON=C1CCCCC1`, “inactive”.
The same measure, in the same setting: as for `CCCCCCCCc1ccc(S(=O)(=O)O)cc1`, the entry is “inactive”.
In the case of `Brc1ccc(Br)c(Br)c1`, the AC50 was 34.9 µM (active).
With `CCCOCCO`, the outcome was inactive.
On to `CC(C)=CCCC(C)CCOC=O` (configuration not stated), for which the concentration at half-maximal activity (AC50) was 50 µM (active).
Same read-out and setting: as for `O=C(CS)OCCOC(=O)CS`, the figure is 82.2 µM (active).
For `C[C@H]1C[C@@H](O)CC(C)(C)C1`, the AC50 is 50 µM (active).
For `CCC(C)=O`, the call was inactive.
With `CC(=O)c1c(C)c([N+](=O)[O-])c(C(C)(C)C)c([N+](=O)[O-])c1C`, the outcome was inactive.
On to `CC(=O)Nc1ccc(C(=O)CCl)cc1`, for which the AC50 is 21.5 µM (active).
In the case of `COc1ccc(COC(C)=O)cc1`, the molecule was called inactive.
For the molecule `COc1cc([C@@H]2c3cc4c(cc3[C@@H](O[C@@H]3O[C@@H]5CO[C@@H](C)O[C@H]5[C@H](O)[C@H]3O)[C@H]3COC(=O)[C@H]23)OCO4)cc(OC)c1O`, the concentration at half-maximal activity (AC50) is 10.6 µM (active).
With `NCC1CCCC(CN)C1` (configuration not stated), the molecule was called inactive.
For the molecule `CCCCCCC(CO)CCCC` (configuration not stated), the AC50 is 76.9 µM (active).
For `Cc1cc(=O)oc2cc(N(C)C)ccc12`, the outcome was inactive.
